# Experimental data reported in ChEMBL document CHEMBL1857833, “Screening and optimization of specific chemical series against human African Trypanosomiasis (HAT)”.
# In all, about 4,400 compounds went through this assay and about 390 (8.9%) showed an effect of 50% or more. Only a selection was taken, and strong results are over-represented in it overall.
# System: Trypanosoma brucei
# Test: DNDI: Inhibition of Human African Trypanosomiasis, SBRI 427, in vitro at 2 ug.mL-1
# Type: functional
row,Structure (SMILES),% inhibition
1,COC(=O)c1cn(Cc2coc(-c3ccc(Br)cc3)n2)cn1,16%
2,CN(Cc1coc(-c2ccc(C(F)(F)F)cc2)n1)c1ccccc1,1%
3,Cc1cccc(Oc2ncccc2/C(=N/O)N(C)C2CCCCC2)c1C,-1%
4,CC1CC(N/C(=N\O)c2cccnc2Oc2c(F)c(F)cc(F)c2F)CC(C)(C)C1 (configuration not stated),-10%
5,NCCc1cn(Cc2coc(-c3cccc4ccccc34)n2)cn1,73%
6,CC(C)c1cccc(Oc2cc(/C(=N/O)N3Cc4ccccc4C3)ccn2)c1,67%
7,CCOc1ccc(Oc2cc(/C(=N/O)NCC3CCCCC3)ccn2)cc1,33%
8,COc1cc(C)ccc1Oc1nc(C)ccc1/C(=N/O)NCc1ccccn1,-7%
9,O/N=C(\NCc1ccccc1)c1cccnc1Oc1ccc2c(c1)CCCC2,-4%
10,C[C@@H]1C(NCc2coc(-c3cccs3)n2)C[C@H]2C[C@@H]1C2(C)C (some centres not stated),62%
11,CCOc1cccc(-c2nc(CN(C)CC#N)co2)c1,15%
12,Cc1ccc(/C(=N/O)N(C)Cc2cccnc2)c(Oc2cccnc2)n1,10%
13,Brc1ccc(-c2nc(CNC34C[C@H]5C[C@@H](C3)C[C@@H](C4)C5)co2)cc1,62%
14,CN(Cc1coc(-c2ccc(Br)cc2)n1)Cc1ccco1,29%
15,FC(F)(F)c1ccc(CNCc2coc(-c3cccs3)n2)cc1,-6%
16,CN(Cc1ccco1)/C(=N\O)c1ccc(Oc2cc(Cl)ccc2Cl)nc1,-12%
17,COc1ccc(Oc2nc(C)ccc2/C(=N/O)N2CCCC2C)cc1 (configuration not stated),-10%
18,COc1cccc(-c2nc(CN(C)C(C)(C)C)co2)c1,31%
19,COc1ccc(Oc2cc(/C(=N/O)N3C(C)CCCC3C)ccn2)cc1 (configuration not stated),10%
20,COc1ccc(-c2nc(CNCC3CCCO3)co2)cc1 (configuration not stated),-10%
21,COc1ccc(-c2nc(CNC(c3ccccc3)c3ccccc3)co2)cc1,-28%
22,O/N=C(/c1ccc(Oc2cccc3c2CCCC3)nc1)N1CCCCC1,31%
23,Cc1ccc(/C(=N/O)n2ccnc2C)c(OCC(F)(F)F)n1,21%
24,Cc1cc(C)cc(CN/C(=N\O)c2cccnc2Oc2c(F)c(F)cc(F)c2F)c1,-3%

row,Structure (SMILES),% inhibition
1,Cc1cc(C)cc(Oc2ccc(/C(=N/O)NCC3CCCO3)cn2)c1 (configuration not stated),-3%
2,CCOc1ccccc1-c1nc(CN2CCN(c3cccc(C)c3)C(C)C2)co1 (configuration not stated),-6%
3,Cc1ccc2cccc(Oc3cc(/C(=N/O)N4C(C)CCCC4C)ccn3)c2n1 (configuration not stated),19%
4,COc1cc(-c2nc(CNC(C)c3ccccc3)co2)cc(OC)c1OC (configuration not stated),0%
5,CCC(NCc1coc(-c2ccc(OC(F)(F)F)cc2)n1)c1ccccc1 (configuration not stated),-21%
6,Cc1ccc(Oc2ncccc2/C(=N/O)N2CC=CCC2)c2c1CCC2,14%
7,COc1ccc(Oc2ncccc2/C(=N/O)NCc2cc(F)cc(F)c2)cc1,39%
8,CCCCCCC(C)NCc1coc(-c2ccc(OC)cc2)n1 (configuration not stated),65%
9,CCOc1ccccc1-c1nc(CN(CC)Cc2ccncc2)co1,12%
10,CSc1ccc(Oc2ncccc2/C(N)=N/O)cc1C,17%
11,COc1ccc(-c2nc(CNC(C)CCCC(C)C)co2)cc1 (configuration not stated),-10%
12,NCCc1cn(Cc2coc(-c3ccc(Cl)cc3Cl)n2)cn1,75%
13,COc1ccc(Oc2ncccc2/C(=N/O)NCCSC)cc1,10%
14,CC(C)N/C(=N\O)c1cccnc1OCC(C)(C)C,100%
15,O/N=C(\NC1CCCC1)c1cccnc1Oc1ccccc1F,96%
16,COCCN/C(=N\O)c1ccnc(Oc2ccc(OC)cc2)c1,41%
17,COc1ccc(CNCc2coc(-c3cccc4ccccc34)n2)c(OC)c1,57%
18,Cc1cc(C)cc(CN/C(=N\O)c2cccnc2Oc2cccc(C)c2C)c1,-13%
19,Cc1ccccc1-c1nc(CN(C)Cc2ccccc2)co1,-2%
20,CCN(CC)CCN(C)Cc1coc(-c2cccs2)n1,4%
21,COc1cccc(-c2nc(Cn3ccnc3C=O)co2)c1,84%
22,COc1ccc(Oc2ncccc2/C(=N/O)NC(C)C)cc1,4%
23,COc1ccc(-c2nc(CN3CCN(C)CC3)co2)cc1,4%
24,CCN(Cc1ccccc1)Cc1coc(-c2ccc(OC)cc2)n1,-11%

row,Structure (SMILES),% inhibition
1,CCOc1ccccc1-c1nc(CNCc2cc(OC)c(OC)c(OC)c2)co1,8%
2,COC(=O)C1CCN(/C(=N\O)c2cccnc2Oc2ccccc2SC)CC1,18%
3,CC1CCC(N/C(=N\O)c2ccnc(Oc3cccc4cccnc34)c2)CC1 (configuration not stated),95%
4,O/N=C(\NC1CCCCC1)c1ccnc(Oc2cccc3c2CCCC3)c1,99%
5,Cc1ccc(-c2nc(CNC(C)C3CCCCC3)co2)cc1 (configuration not stated),25%
6,c1ccc(Oc2ccc(NCc3coc(-c4cccc5ccccc45)n3)cc2)cc1,1%
7,CC1CN(Cc2coc(-c3ccc(Cl)cc3Cl)n2)CC(C)O1 (configuration not stated),14%
8,c1ccc(-c2nc(CN3CCN(C4CCCCC4)CC3)co2)cc1,-4%
9,Cc1ccc(Oc2nc(C)ccc2/C(=N/O)N2CCC3CCCCC3C2)c(C)c1 (configuration not stated),10%
10,O/N=C(\NCc1ccccc1F)c1cccnc1Oc1ccc(F)cc1,51%
11,Cc1ccccc1-c1nc(CN(CCC#N)Cc2ccccc2)co1,-5%
12,Cc1ccc(/C(=N/O)N2CCCCC2)c(Oc2ccc(F)cc2)n1,24%
13,Cc1ccc(/C(=N/O)NCc2cc(F)cc(F)c2)c(Oc2cccc(F)c2)n1,28%
14,Cc1ccc(/C(=N/O)N2C(C)C=CC2C)c(Oc2cccc(C(C)C)c2)n1 (configuration not stated),20%
15,Cc1cccc(Oc2nc(C)ccc2/C(=N/O)NCC(C)C)c1,94%
16,COc1cccc(Oc2ccc(/C(=N/O)NC3CC(C)CC(C)(C)C3)cn2)c1 (configuration not stated),7%
17,CCOc1ccc(-c2nc(CNCC(C)(C)CN(C)C)co2)cc1,39%
18,O/N=C(/c1ccnc(Oc2cccc3ccccc23)c1)N1CCSC1,22%
19,CCN(CC)CCN(CC)Cc1coc(-c2ccc(OC)cc2)n1,14%
20,Cc1cccc(-c2nc(CNCC(F)(F)F)co2)c1,-2%
21,CCC(CC)N/C(=N\O)c1cccnc1OCc1ccccc1,94%
22,CCC(CC)CNCc1coc(-c2ccccc2Br)n1,1%
23,Cc1ccc(/C(=N/O)NC2CC(C)CC(C)(C)C2)c(OCc2ccccn2)n1 (configuration not stated),56%
24,C=CCc1ccc(Oc2ccc(/C(=N/O)NCc3ccncc3)cn2)c(OC)c1,80%
